From the supplement of paper PMC10849652 come the findings set out here.

About 7,900 targets were measured; listed, in parts, are those with a hit and a random draw of the rest. About 0.6% of all pairs of compound and target were hits. A number with no mark means an inactive call.

Chain of UniProt Q86UE8 (Q86UE8 whole entry, looked up): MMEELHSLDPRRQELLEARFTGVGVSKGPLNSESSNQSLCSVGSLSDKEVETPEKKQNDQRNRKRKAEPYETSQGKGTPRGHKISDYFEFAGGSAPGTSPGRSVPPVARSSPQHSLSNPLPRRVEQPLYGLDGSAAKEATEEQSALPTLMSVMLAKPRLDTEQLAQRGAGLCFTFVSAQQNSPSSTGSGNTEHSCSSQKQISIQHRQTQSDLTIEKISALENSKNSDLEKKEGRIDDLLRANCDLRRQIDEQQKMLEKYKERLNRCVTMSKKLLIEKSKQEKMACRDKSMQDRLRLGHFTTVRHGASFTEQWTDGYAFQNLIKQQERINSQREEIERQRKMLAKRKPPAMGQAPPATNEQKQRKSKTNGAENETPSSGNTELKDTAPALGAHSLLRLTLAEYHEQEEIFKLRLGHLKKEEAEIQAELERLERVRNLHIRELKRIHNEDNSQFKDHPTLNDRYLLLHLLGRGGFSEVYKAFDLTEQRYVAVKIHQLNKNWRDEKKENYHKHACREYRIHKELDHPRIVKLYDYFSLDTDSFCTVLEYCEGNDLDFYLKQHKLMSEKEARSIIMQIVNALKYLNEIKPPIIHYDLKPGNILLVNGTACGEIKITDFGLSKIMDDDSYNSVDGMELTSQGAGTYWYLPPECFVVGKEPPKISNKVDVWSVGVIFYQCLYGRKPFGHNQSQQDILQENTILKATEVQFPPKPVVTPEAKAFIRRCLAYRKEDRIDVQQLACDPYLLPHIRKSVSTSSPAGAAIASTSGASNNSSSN
Chain of UniProt Q8TC07 (Q8TC07 whole entry, looked up): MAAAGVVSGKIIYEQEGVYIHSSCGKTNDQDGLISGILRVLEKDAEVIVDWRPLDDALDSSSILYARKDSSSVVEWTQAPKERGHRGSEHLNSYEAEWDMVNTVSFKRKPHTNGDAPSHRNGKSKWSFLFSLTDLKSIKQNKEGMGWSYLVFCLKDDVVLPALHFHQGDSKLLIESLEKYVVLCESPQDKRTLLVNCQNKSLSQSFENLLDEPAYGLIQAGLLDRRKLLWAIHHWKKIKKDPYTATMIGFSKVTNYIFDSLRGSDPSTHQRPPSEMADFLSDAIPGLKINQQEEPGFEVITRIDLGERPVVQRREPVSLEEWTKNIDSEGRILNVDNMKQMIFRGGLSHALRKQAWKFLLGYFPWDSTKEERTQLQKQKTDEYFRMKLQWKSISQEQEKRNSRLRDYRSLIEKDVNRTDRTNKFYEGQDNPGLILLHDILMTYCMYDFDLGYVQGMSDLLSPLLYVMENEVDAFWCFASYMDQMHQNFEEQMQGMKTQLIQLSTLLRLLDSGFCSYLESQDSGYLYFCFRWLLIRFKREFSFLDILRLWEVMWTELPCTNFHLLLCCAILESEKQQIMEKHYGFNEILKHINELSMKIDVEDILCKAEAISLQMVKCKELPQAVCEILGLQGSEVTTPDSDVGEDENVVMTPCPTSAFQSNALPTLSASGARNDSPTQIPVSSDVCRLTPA
Chain of UniProt Q8WVK2 (Q8WVK2 whole entry, looked up): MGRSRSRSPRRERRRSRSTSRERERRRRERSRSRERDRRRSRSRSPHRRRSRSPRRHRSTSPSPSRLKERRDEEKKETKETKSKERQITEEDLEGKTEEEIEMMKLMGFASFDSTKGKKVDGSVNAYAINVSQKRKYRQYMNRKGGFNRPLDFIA
Chain of UniProt Q02447 (Q02447 whole entry, looked up): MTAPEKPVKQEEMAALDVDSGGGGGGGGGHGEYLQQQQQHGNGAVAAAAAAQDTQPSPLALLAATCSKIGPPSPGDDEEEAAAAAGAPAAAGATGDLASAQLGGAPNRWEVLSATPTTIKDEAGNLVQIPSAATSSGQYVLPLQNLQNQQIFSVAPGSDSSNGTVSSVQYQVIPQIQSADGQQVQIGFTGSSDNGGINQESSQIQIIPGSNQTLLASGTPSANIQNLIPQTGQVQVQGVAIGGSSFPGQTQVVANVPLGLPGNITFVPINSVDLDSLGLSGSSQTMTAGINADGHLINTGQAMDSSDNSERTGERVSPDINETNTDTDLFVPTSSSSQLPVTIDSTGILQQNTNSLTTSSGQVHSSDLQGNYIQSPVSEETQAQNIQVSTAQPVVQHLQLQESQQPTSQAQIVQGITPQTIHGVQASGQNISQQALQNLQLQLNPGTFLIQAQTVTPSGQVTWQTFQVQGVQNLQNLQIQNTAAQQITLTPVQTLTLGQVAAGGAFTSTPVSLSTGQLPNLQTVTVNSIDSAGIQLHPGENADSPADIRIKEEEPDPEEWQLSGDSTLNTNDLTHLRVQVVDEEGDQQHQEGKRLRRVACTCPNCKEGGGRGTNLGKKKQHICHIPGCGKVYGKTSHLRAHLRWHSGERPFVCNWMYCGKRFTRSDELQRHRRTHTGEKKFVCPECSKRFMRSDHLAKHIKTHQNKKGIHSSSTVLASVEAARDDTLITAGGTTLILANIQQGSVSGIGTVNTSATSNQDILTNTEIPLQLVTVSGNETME
Chain of UniProt Q9NQZ5 (Q9NQZ5 whole entry, looked up): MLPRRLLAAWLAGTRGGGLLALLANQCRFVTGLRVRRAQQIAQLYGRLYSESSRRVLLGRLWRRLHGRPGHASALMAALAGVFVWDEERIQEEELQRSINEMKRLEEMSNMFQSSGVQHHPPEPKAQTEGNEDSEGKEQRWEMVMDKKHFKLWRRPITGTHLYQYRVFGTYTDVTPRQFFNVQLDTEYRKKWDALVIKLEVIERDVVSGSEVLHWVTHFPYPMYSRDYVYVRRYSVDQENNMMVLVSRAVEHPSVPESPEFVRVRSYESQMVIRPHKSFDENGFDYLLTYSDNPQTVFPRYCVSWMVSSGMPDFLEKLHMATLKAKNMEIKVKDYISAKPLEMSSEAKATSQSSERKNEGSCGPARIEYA
Chain of UniProt Q9NZ01 (Q9NZ01 whole entry, looked up): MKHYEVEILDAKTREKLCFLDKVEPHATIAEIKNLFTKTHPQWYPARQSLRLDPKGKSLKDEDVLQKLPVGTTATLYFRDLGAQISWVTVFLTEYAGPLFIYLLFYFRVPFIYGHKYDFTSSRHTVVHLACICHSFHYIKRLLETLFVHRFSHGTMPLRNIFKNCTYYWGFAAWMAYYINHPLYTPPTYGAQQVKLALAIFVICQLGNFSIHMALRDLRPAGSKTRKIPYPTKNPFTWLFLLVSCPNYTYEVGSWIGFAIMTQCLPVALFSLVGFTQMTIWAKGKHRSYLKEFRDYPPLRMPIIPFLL
Chain of UniProt P08240 (P08240 whole entry, looked up): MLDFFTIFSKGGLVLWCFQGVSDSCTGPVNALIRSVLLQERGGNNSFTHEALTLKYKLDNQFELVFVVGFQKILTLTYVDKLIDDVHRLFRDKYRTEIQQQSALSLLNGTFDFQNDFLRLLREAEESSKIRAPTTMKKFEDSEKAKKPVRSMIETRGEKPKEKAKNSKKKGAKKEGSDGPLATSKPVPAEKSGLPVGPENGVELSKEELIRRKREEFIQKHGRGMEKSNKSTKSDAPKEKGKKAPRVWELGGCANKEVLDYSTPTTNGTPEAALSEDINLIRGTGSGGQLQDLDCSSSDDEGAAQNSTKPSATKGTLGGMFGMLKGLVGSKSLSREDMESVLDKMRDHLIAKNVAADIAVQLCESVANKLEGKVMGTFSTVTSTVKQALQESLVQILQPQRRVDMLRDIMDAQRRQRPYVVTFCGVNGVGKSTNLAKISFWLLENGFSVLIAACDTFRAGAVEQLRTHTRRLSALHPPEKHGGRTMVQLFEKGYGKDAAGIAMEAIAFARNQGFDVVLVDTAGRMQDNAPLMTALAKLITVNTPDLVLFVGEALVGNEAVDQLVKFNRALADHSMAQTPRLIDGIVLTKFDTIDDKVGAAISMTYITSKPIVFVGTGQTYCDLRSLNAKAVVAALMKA
Chain of UniProt Q8NBW4 (Q8NBW4 whole entry, looked up): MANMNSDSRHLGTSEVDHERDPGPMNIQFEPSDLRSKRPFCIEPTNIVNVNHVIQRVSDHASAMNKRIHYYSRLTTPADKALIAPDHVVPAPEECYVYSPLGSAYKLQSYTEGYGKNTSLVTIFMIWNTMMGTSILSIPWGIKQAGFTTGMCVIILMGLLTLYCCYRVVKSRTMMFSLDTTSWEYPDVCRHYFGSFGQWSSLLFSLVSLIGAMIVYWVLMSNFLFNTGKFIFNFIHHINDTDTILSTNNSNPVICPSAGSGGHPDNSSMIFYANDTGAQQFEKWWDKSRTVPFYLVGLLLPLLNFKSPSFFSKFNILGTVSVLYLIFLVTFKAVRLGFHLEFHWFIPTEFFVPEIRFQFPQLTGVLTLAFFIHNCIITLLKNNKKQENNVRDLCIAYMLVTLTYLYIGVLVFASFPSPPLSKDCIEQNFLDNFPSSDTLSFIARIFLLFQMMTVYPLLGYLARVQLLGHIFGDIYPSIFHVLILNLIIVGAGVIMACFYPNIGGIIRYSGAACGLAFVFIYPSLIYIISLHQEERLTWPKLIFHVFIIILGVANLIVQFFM
Chain of UniProt Q8NEW0 (Q8NEW0 whole entry, looked up): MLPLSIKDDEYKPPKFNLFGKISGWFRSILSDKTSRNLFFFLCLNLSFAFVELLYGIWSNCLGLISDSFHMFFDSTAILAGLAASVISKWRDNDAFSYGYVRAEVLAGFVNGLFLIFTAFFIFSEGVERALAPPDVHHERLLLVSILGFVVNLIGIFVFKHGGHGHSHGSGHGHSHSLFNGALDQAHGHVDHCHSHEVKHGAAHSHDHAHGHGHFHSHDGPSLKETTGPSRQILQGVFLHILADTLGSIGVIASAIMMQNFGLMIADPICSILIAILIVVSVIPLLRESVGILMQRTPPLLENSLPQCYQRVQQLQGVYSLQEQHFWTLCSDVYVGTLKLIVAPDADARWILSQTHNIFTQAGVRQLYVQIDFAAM
Chain of UniProt P63165 (P63165 whole entry, looked up): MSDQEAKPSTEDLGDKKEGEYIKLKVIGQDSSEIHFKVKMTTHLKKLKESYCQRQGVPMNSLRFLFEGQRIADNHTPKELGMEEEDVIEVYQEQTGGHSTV
Chain of UniProt P84103 (P84103 whole entry, looked up): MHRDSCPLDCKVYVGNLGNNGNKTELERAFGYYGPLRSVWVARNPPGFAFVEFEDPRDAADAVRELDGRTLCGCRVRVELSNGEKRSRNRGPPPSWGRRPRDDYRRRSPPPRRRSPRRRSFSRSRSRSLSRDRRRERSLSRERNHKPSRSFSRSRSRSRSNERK

Compound in this assay: CS(=O)(=O)CCNCc1ccc(-c2ccc3ncnc(Nc4ccc(OCc5cccc(F)c5)c(Cl)c4)c3c2)o1 [lapatinib]
Briefly: log2 fold change, soluble protein after heating vs DMSO (PISA); higher = thermal stabilisation; K562 cells, 10 uM, 30 min; active = over 0.2 and 3.5 SD of the protein, either way, in both replicates (recomputed). Put shortly: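 Values are thermal stability changes relative to control samples and are taken from duplicates. They are stated as log2 fold changes. Before quantification by TMTpro 16plex LC-MS/MS with equalised channel sums, K562 cells at 2×10^6 cells/mL were treated with 10 μM compound for 30 min, heated in aliquots for 3 min across 48°C-58°C, pooled, extracted in PBS with 0.5% NP-40 at 4°C, and centrifuged at 21,000xg for 90 min to give the soluble supernatant.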
For the target SNRNP27 (UniProt Q8WVK2), the log2 fold change is 0.005.

On to SRP68 (UniProt Q9UHB9), for which the log2 fold change was -0.011.

As for SP3 (UniProt Q02447), the log2 fold change was 0.016.

Regarding TLK2 isoform 2 (UniProt Q86UE8), the log2 fold change was 0.041.

On to STAT6 (UniProt P42226), for which the log2 fold change is -0.016.

For the target SLC38A9 (UniProt Q8NBW4), the log2 fold change is -0.065.

As for STAM2 (UniProt O75886), the log2 fold change is -0.018.

With SLC30A7 (UniProt Q8NEW0), the log2 fold change was -0.013.

Turning to STARD7 (UniProt Q9NQZ5), the log2 fold change is 0.003.

SUMO1 (UniProt P63165): the log2 fold change was 0.549 (active).

For the target STAT5A (UniProt P42229), the log2 fold change was 0.

As for SRPRA (UniProt P08240), the log2 fold change was 0.013.

With TBC1D15 isoform 3 (UniProt Q8TC07), the log2 fold change was 0.032.

In the case of TFRC (UniProt P02786), the log2 fold change was -0.03.

In the case of SRSF7 (UniProt Q16629), the log2 fold change is 0.1.

For TAMM41 isoform 3 (UniProt Q96BW9), the log2 fold change is 0.021.

As for STK38 (UniProt Q15208), the log2 fold change is -0.001.

As to SLC6A6 (UniProt P31641), the log2 fold change is -0.012.

In the case of TBC1D23 (UniProt Q9NUY8), the log2 fold change was -0.053.

As to SMAD9 (UniProt O15198), the log2 fold change was 0.051.

Consider SRSF3 (UniProt P84103), for which the log2 fold change is -0.006.

In the case of TBCD (UniProt Q9BTW9), the log2 fold change is -0.024.

TECR (UniProt Q9NZ01): the log2 fold change was -0.012.
